# Screening data from PubChem BioAssay.
# JMJD2A Tudor inh – inhibitors of human JMJD2A Tudor domain; O75164; AlphaScreen JMJD2A-Tudor / H3K4me3 peptide binding; Potency, µM (series often up to 114 µM), for inactives: top-dose activity change, negative = inhibition, hits mostly inhibitors; hit rate 4.4% among 390,000; note: potency is the fitted concentration of half-maximal effect; % is set by controls: 0 for no effect and ±100 for the full control effect; nearly all actives have a fitted effect of over 50% in size
# BAZ2B block – inhibitors of human BAZ2B bromodomain; AlphaScreen BAZ2B-H3K14Ac peptide displacement; Potency, µM (titrated, usually from 114 µM), for the others: top-dose activity change, negative = inhibition, hits mostly inhibitors; Q9UIF8; hit rate 4.4% among 360,000; note: potency is the fitted concentration of half-maximal effect; % is set by controls: 0 for no effect and ±100 for the full control effect; nearly all actives have a fitted effect of over 60% in size
#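 Protein-peptide AlphaScreen: BAZ2B 50 nM, b-H3K14Ac 50 nM, 1x PBS pH 7.4 + 0.01% Tween-20. Preincubation 30 min RT; cpd 30 min RT (top 110 uM); beads 20 min RT, light-protected.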
# G9a inh – blocks human histone lysine methyltransferase G9a | G9a H3K9 monomethylation, AlphaScreen, 2 h | Q96KQ7 | AID 504332 | Potency, µM (top dose mostly 102 µM), for the others: at the top dose activity, negative = inhibition, actives largely listed as inhibitors | hit rate 8.8% among 350,000; note: potency is the fitted concentration of half-maximal effect; % is set by controls: 0 for no effect and ±100 for the full control effect; nearly all actives have a fitted effect of over 75% in size
#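 Readings reflect AlphaScreen signal from monomethyl-H3K9 antibody detection. HMT at 20 nM; substrate b-H3K9 500 nM; cofactor SAM 20 uM; 2 h RT reaction; compounds tested as titrations in qHTS with 15 min preincubation.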
# HP1b binding inh – blocks HP1-beta chromodomain binding to methylated histone tails; P83916; AlphaScreen HP1-beta / biotin-H3K9me3 peptide binding; Potency, µM (highest dose often 114 µM), for the others: at the top dose activity change, negative = inhibition, actives largely listed as inhibitors; hit rate 0.56% among 390,000; AID 540317; note: potency is the fitted concentration of half-maximal effect; nearly all actives have a fitted effect of over 70% in size
# Target sequence (P83916 whole entry, looked up): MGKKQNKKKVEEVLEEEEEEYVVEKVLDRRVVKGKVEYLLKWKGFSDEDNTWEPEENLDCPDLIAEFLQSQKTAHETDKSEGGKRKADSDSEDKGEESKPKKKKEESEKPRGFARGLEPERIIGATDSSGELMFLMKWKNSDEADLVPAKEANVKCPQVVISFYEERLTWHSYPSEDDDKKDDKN
#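 HP1-beta protein (50 nM final) preincubated 30 min at room temperature with biotinylated H3(1-18)K9me3 peptide (50 nM) in PBS pH 7.4, 0.01% Tween-20, then compound added for 30 min. AlphaScreen streptavidin donor/nickel chelate acceptor beads (10 ug/mL final), 30 min dark, luminescence read.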
# PI5P4K alpha inh – inhibitors of human PI5P4K alpha; hit rate 1.2% among 330,000; PI5P4Kalpha enzyme, ADP-Glo luminescence, 60 min; stronger effect = lower value; max response, %; P48426; active = max response of -50% or lower; inconclusive = between -30% and -50%; inactive = -30% or higher; note: value at the top dose of about 77 µM; % is set by controls: 0 for no effect and ±100 for the full control effect
# Target sequence (P48426 whole entry, looked up): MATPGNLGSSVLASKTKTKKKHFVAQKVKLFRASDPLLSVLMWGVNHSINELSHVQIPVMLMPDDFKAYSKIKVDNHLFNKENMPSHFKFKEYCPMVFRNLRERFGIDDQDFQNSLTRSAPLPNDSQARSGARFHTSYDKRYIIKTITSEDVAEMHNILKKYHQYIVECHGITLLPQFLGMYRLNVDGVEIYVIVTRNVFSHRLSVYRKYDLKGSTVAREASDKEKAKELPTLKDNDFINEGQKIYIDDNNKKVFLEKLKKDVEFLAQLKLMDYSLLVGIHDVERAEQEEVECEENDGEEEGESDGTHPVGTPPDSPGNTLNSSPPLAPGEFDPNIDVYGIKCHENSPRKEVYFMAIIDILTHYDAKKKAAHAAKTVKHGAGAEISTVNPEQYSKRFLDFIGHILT
#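 Controls without substrate or without enzyme flank wells where PI5P4Kalpha converts substrate using 5 microM ATP (final). Incubation lasts 60 minutes at room temperature; ADP formed is read by ADP-Glo luminescence.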
# PLK1 PBD block – inhibitors of human PLK1 polo-box domain binding; hit rate 2.8% among 360,000; P53350; Plk1 PBD binding of FITC phosphopeptide, fluorescence polarization; Potency, µM, for the others: max response, negative = inhibition, most hits filed as inhibitors; note: potency is the fitted concentration of half-maximal effect; series mostly up to about 57 µM; % is set by controls: 0 for no effect and ±100 for the full control effect; nearly all actives have a fitted effect of over 65% in size
# An asterisk follows results filed as active; ? = inconclusive; nt = no result given; [ ] = dose if it differs, or a comment. Only some compounds are listed: those with a hit (about 12% of all), similar ones and a draw of the others. Unless noted, calls come from the whole dose curve; as a rule, active = well fitted curve in the direction sought with a large enough effect; inconclusive = small, poorly fitted or top-dose-only effect, or another doubt; inactive = no such curve, though single readings can be large; an effect the other way counts as inactive or inconclusive.
SMILES,JMJD2A Tudor inh,BAZ2B block,G9a inh,HP1b binding inh,PI5P4K alpha inh,PLK1 PBD block
CCOC(=O)C1CCN(c2cc3c(cc2NC(=O)c2ccccc2F)n(C)c(=O)n3C)CC1,-22.6%,50.1µM*,8.1%[0.0925 µM],12.4%,1.9,-17.6%
CCCC1=Nc2cc(C(=O)NCc3ccccc3)ccc2Sc2ccccc21,-25.7%,-26.6%,-31.2%[59 µM],13.9%,nt,nt
CC(C)C(=O)Nc1cccc(NC(=S)NC(=O)c2ccc(Cl)cc2)c1,-22.4%,-28.3%,-48.7%[59 µM],6.3%,nt,-0.3%
C=CCNc1nc(C(=O)OCC(=O)Nc2ccc(S(N)(=O)=O)cc2)cs1,?,89.1µM*,-36.3%,-0.3%,?,-6.7%
COc1ccc(CN(Cc2ccccc2)C(=O)c2cccc(C#N)c2)cc1COc1ccc(NC(C)=O)cc1,-34.7%,nt,nt,38.2%,nt,nt
Fc1ccccc1CSc1nc2ccccc2[nH]1,-7.5%[11.4 µM],-4.5%,50.1µM*,-10.7%,-0.7,?
O=C(NN1C(=O)/C(=C/c2ccc(O)cc2)SC1=S)c1cccc(O)c1,?,?,44.7µM*,-14.9%,-0.3,72.8%
COc1ccccc1CNC(=O)CCCCn1c(=O)c2ccccc2n(CC(=O)Nc2cccc(Cl)c2)c1=O,-11.9%,-14.4%,-19.6%[59 µM],21.4%,nt,nt
CCCCNc1ccc(C(CC(N)=O)NC(=O)c2cc(C)cc(C)c2)cc1[N+](=O)[O-] (stereo not drawn),-23.1%,-7.9%,nt,40.4%,2.6,2.0%
CCCCN(C(C)=O)c1c(CC)nc2ccc(C(=O)NCCOc3ccc(OC)cc3)cn12,nt,nt,nt,nt,0.0,2.2%
CC(C)CCn1c(=O)c2ccccc2n2c(=S)[nH]nc12,3.55µM*,44.7µM*,1.41µM*,70.8µM*,-9.7,-15.5%
Cc1ccccc1NC(=O)CSc1nnc(-c2ccco2)c(-c2ccco2)n1,50.1µM*,25.1µM*,12.6µM*,15.8µM*,-65.6*,26.7µM*
CCc1ccccc1OCc1nc2ccc(S(=O)(=O)N3CCOCC3)cc2[nH]1,-17.1%,4.1%,?,-17.0%,8.9,?
CCOc1ccc(CN2CCNC(=O)C2CC(=O)NCCCOc2cccnc2)cc1 (stereo not drawn),?,-16.4%[57.1 µM],?,19.2%,-1.4,?
CCOc1ccccc1CNC(=O)C1CCN(S(=O)(=O)c2c(C)noc2/C=C/c2ccccc2F)CC1,-2.6%,-1.4%,1.1%[59 µM],23.1%[57 µM],nt,nt
COc1cc(OC)cc(C(=O)NNC(=O)CNC(=O)c2cccs2)c1,-8.4%,-2.5%,13.5%[12.7 µM],26.5%,6.3,0.9%
Oc1ccc(-c2cnns2)c(O)c1,0.794µM*,-24.3%,7.08µM*,?,2.7,?
N#CCC(=O)NNC(=S)NC(=O)C(c1ccccc1)c1ccccc1,-14.1%,-6.6%,-5.4%,38.1%,-15.5,-5.5%
Cc1ccc(NC(=O)/C=C/c2ccc(S(=O)(=O)N3CCOCC3)cc2)cc1S(=O)(=O)N(C)C,-14.8%,nt,nt,23.4%[57 µM],1.5,-25.5%
Cc1cccc(N2CCN(S(=O)(=O)c3ccc4c(c3)NC(=O)CO4)CC2)c1C,?,?,44.1%,-13.7%,-11.2,26.7µM*
CC(=O)C1=C(Nc2ccc(C)cc2)CC(C)(O)C(C(C)=O)C1c1ccco1 (stereo not drawn),-15.7%,79.4µM*,-8.0%[12.7 µM],2.0%,0.4,-6.9%
CCCCn1nnnc1SCC(=O)Nc1ccc(F)cc1,-0.6%,4.9%,0.5%,56.1%,6.0,-11.3%
CCC(=C(c1ccc(O)cc1)c1ccc(OCCN(C)C)cc1)c1ccccc1,nt,nt,nt,nt,-4.9,-4.2%
CN1C2=CC=CC=CC2=[N+](C)C12C=CC(=[N+]([O-])[O-])C=C2[N+](=O)[O-] (stereo not drawn),-28.2%,35.5µM*,31.6µM*,?,6.9,-18.6%
CCC(=O)Nc1ccc(-c2nnc(SCC(=O)Nc3nccs3)n2C)cc1,89.1µM*,-5.4%,39.8µM*,26.9%,-10.3,-8.3%
SMILES,JMJD2A Tudor inh,BAZ2B block,G9a inh,HP1b binding inh,PI5P4K alpha inh,PLK1 PBD block
Cc1nc2ccccc2c2oc(C(=O)N3CCC(N4CCCCC4)CC3)cc12,-25.4%,-2.8%,70.8µM*,17.5%,-3.5,-12.4%
CCC(C(=O)NCc1ccco1)n1nc(C)n2c(cc3occc32)c1=O (stereo not drawn),-31.6%,-16.9%,-12.7%,13.4%,1.0,-14.8%
CCOc1ccc2nc(NC(=S)N(C)C)sc2c1,12.6µM*,35.5µM*,1.58µM*,?,-18.8,18.9µM*
CC1(C(=O)Nc2ccc3c(c2)OCCO3)CCN1C(=O)c1cccc(F)c1 (stereo not drawn),nt,nt,nt,nt,-2.7,-2.7%
O=C(NCc1ccccn1)C1(C(F)(F)F)C/C(=C\Cc2ccccc2)CCCO1 (stereo not drawn),31.6µM*,nt,nt,-11.7%,nt,nt
Nc1ccc(N2CCCCC2)c(S(=O)(=O)Nc2ccccc2Cl)c1,?,?,14.1µM*,?,?,26.7µM*
Cn1nc(C(=O)Nc2cccc(S(=O)(=O)N3CCCCC3)c2)c2ccccc2c1=O,-17.0%,-23.3%,39.8µM*,10.8%,3.7,-3.0%
Cc1cc(C)c(Cn2cnc3ccccc32)c(C)c1,-9.8%,-16.6%,44.7µM*,36.6%,3.7,-24.9%
COc1cccc(NC(=O)Cn2c(=O)n(CCCCC(=O)NCCc3ccccc3)c(=O)c3ccccc32)c1,-21.5%,1.6%,3.7%[59 µM],11.1%,nt,nt
CCOC(=O)C1CCCCN1Cc1ccc(-c2ccccc2)cc1 (stereo not drawn),20µM*,9.0%,?,-9.2%,6.3,-0.8%
Cc1ccc(S(=O)(=O)C(CNS(=O)(=O)c2ccc(F)c(C)c2)c2cccs2)cc1 (stereo not drawn),-16.9%,3.5%,5.3%[59 µM],7.6%,nt,nt
COc1ccc(Cc2nc(-c3cccs3)no2)cc1OC,-2.1%,-0.3%,50.1µM*,35.7%,0.6,-16.8%
Cc1ccc(-n2nc3c(=O)n(CC(=O)NCCc4ccc(Cl)cc4)nc(C)c3c2C)cc1,-33.9%,79.4µM*,?,12.3%[57 µM],1.3,-5.8%
CCN(CC)CCCNC(=O)CCC(=O)NNc1nc2ccccc2c2nc(C)nn12,-24.2%,?,-30.0%,12.6%,-5.0,-2.5%
Cc1ccccc1-c1nc(CS(=O)(=O)CC(=O)NCc2ccc3c(c2)OCO3)c(C)o1,-15.6%,-9.5%,50.1µM*,42.8%,1.0,-5.1%
Cc1ccc(NC(=O)C2CCN(c3nc4ccccc4[nH]3)CC2)c(C)c1,-16.6%,-1.8%,10.2%[59 µM],20.8%[57 µM],nt,nt
O=C(O)C(C(=O)/C=C/c1ccco1)=C1SCCS1,56.2µM*,50.1µM*,?,70.8µM*,-62.3*,?
COc1cc(/C=C/C(=O)Nc2cccc(S(=O)(=O)NC3=NCCCCC3)c2)ccc1OCC#N,-9.0%,5.0%,24.1%[2.33 µM],25.6%,-18.4,-6.2%
Cc1ccc(N=Cc2c(O)c3ccccc3oc2=O)cc1F,-9.5%,-15.9%,35.5µM*,22.3%,2.3,3.7%
Cn1c2c(c3cnc4cc(Cl)ccc4c31)CNCC2,-26.9%[57.1 µM],nt,nt,17.5%[57 µM],nt,nt
CCOc1ccc(N(C)Cc2cc(=O)oc3ccc(OCC)cc23)cc1,?,17.8µM*,10µM*,-37.5%,4.6,-14.4%
Cc1ccccc1NC(=O)CSc1nc2c(oc3ccccc32)c(=O)n1-c1ccccc1F,-8.0%,-5.6%,-9.8%[59 µM],25.9%,nt,nt
CCCCNC(=O)C1c2ccccc2OCC(=O)N1Cc1ccc2c(c1)OCO2 (stereo not drawn),nt,nt,nt,nt,-6.7,-0.3%
O=C(Nc1ccc(Cl)cc1)c1ccc2nsnc2c1,-5.8%,-9.5%,-7.4%[59 µM],44.1%,2.7,-14.3%
Cc1nn2c(=O)cc(COC(=O)C(c3ccccc3)c3ccccc3)nc2s1,-11.3%,-9.3%,17.8%[59 µM],9.4%,nt,nt
